Several values for one entry are separate records, joined by “and”; a condition that tells them apart may be missing. Equal entries are not always repeated. Some structures have more than one record in an assay (separate samples or runs), and their calls can disagree. Activity calls are given as the source filed them. Rule for the calls: active = hit-call score of the fitted dose curve at least 0.9, where 1 is the maximum; inactive = score below 0.9.
Assays:
[1] = read-out: TIMP metallopeptidase inhibitor 1 (TIMP1), TIMP1 (gene 7076); assay: BSK_hDFCGF_TIMP1: BioMAP Diversity Plus: hDFCGF Assay for TIMP metallopeptidase inhibitor 1 (TIMP1) Biomarker Activity (AID 2283062); settings: primary human foreskin fibroblasts; actives raise or lower the signal
Outline: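 Fibroblasts from human foreskin are treated with test chemical and harvested at 24 h. TIMP-1 is quantified by ELISA, and gain or loss of signal is scored against DMSO.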

[2] = read-out: Monokine induced gamma interferon (MIG), CXCL9 (gene 4283); assay: BSK_hDFCGF_MIG: BioMAP Diversity Plus: hDFCGF Assay for Monokine induced gamma interferon (MIG) Biomarker Activity (AID 2283063); settings: primary human foreskin fibroblasts; actives raise or lower the signal
Outline: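 MIG signal, determined by ELISA, reflects 24 h chemical exposure of human skin primary fibroblasts. DMSO serves as negative control and baseline.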

[3] = read-out: Matrix Metallopeptidase 1 (MMP1), MMP1 (gene 4312); assay: BSK_hDFCGF_MMP1: BioMAP Diversity Plus: hDFCGF Assay for Matrix Metallopeptidase 1 (MMP1) Biomarker Activity (AID 2283064); settings: primary human foreskin fibroblasts; actives raise or lower the signal
Outline: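 Human foreskin fibroblasts exposed to chemical for 24 h; MMP1 detected by ELISA, with DMSO as baseline for bidirectional fitting.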

[4] = read-out: Vascular cell adhesion molecule 1 (VCAM1), VCAM1 (gene 7412); assay: BSK_hDFCGF_VCAM1: BioMAP Diversity Plus: hDFCGF Assay for Vascular cell adhesion molecule 1 (VCAM1) Biomarker Activity (AID 2283065); settings: primary human foreskin fibroblasts; actives raise or lower the signal;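 for AC50: VCAM-1 protein level quantified by ELISA after 24 h chemical exposure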
Outline: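 Cells are dosed, cultured for 24 h, then VCAM-1 is quantified by ELISA; signal increases and decreases are both fitted relative to DMSO.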

[5] = read-out: Plasminogen activator inhibitor-1 (PAI1), SERPINE1 (gene 5054); assay: BSK_hDFCGF_PAI1: BioMAP Diversity Plus: hDFCGF Assay for Plasminogen activator inhibitor-1 (PAI1) Biomarker Activity (AID 2283066); settings: primary human foreskin fibroblasts; actives raise or lower the signal
Outline: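 Fibroblasts from human foreskin were treated with test chemical. After 24 h, PAI-1 was measured by ELISA. Activity was fitted in both directions relative to DMSO.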

[6] = read-out: Intercellular Adhesion Molecule 1 (ICAM1), ICAM1 (gene 3383); assay: BSK_KF3CT_ICAM1: BioMAP Diversity Plus: KF3CT Assay for Intercellular Adhesion Molecule 1 (ICAM1) Biomarker Activity (AID 2283067); settings: primary human keratinocytes with fibroblasts; actives raise or lower the signal
Outline: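 Dose the keratinocyte/fibroblast co-culture, wait 24 h, measure ICAM-1 by ELISA, then fit increases or decreases against DMSO. Cytotoxicity is checked in parallel cultures by SRB total-protein staining.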

[7] = read-out: Interferon-gamma inducible Protein 10 (IP10), CXCL10 (gene 3627); assay: BSK_KF3CT_IP10: BioMAP Diversity Plus: KF3CT Assay for Interferon-gamma inducible Protein 10 (IP10) Biomarker Activity (AID 2283068); settings: primary human keratinocytes with fibroblasts; actives raise or lower the signal
Outline: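 Signal is secreted/surface IP-10 by ELISA in a human primary skin co-culture of keratinocytes and foreskin fibroblasts, taken 24 h post-dosing; DMSO served as negative control.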

[8] = BSK_KF3CT_SRB: Viability Assessment in the BioMAP Diversity Plus: KF3CT Assay (AID 2283069); settings: primary human keratinocytes with fibroblasts;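 note: read 24 h after compound addition; fitted for both signal gain and loss against DMSO baseline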
Outline: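 Overt cytotoxicity is assessed as total protein by sulforhodamine B staining in parallel human skin co-cultures at 24 h after dosing. DMSO serves as negative control and baseline.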

[9] = read-out: Interleukin-1 alpha (IL1a), IL1A (gene 3552); assay: BSK_KF3CT_IL1a: BioMAP Diversity Plus: KF3CT Assay for Interleukin-1 alpha (IL1a) Biomarker Activity (AID 2283070); settings: primary human keratinocytes with fibroblasts; actives raise or lower the signal
Outline: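 Readout is IL-1a level by ELISA, compared bidirectionally with DMSO as baseline. Cells: human keratinocytes co-cultured with foreskin fibroblasts, harvested 24 h post-dose.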

[10] = read-out: TIMP metallopeptidase inhibitor 2 (TIMP2), TIMP2 (gene 7077); assay: BSK_KF3CT_TIMP2: BioMAP Diversity Plus: KF3CT Assay for TIMP metallopeptidase inhibitor 2 (TIMP2) Biomarker Activity (AID 2283071); settings: primary human keratinocytes with fibroblasts; actives raise or lower the signal
Outline: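 Chemicals were dosed onto human skin primary co-cultures of keratinocytes and foreskin fibroblasts, and TIMP-2 was measured by ELISA after 24 hours. Activity in either direction was fitted relative to DMSO.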

Compound	AC50 [1]	AC50 [2]	AC50 [3]	AC50 [4]	AC50 [5]	outcome [6]	AC50 [7]	AC50 [8]	AC50 [9]	AC50 [10]	outcome [1]	outcome [8]	outcome [9]	outcome [10]	outcome [2]	outcome [3]	outcome [4]	outcome [5]	outcome [7]	AC50 [6]
C#CCOS(=O)OC1CCCCC1Oc1ccc(C(C)(C)C)cc1 (centres undefined)	5.66 µM (active)	13 µM (active)	10 µM (active)	3.65 µM (active)	5.14 µM (active)	inactive	12.8 µM (active)	9.7 µM (active)	14.8 µM (active)	14 µM (active)										
Fc1ccc(Oc2ccnc3cc(Cl)cc(Cl)c23)cc1		26.6 µM (active)	35.3 µM (active)	13.2 µM (active)	18 µM (active)	inactive	17.9 µM (active)				inactive	inactive	inactive	inactive						
CON(C)C(=O)Nc1ccc(Cl)c(Cl)c1											inactive	inactive	inactive	inactive	inactive	inactive	inactive	inactive	inactive	
COc1cnc(OC)n2nc(NS(=O)(=O)c3c(OCC(F)F)cccc3C(F)(F)F)nc12	20 µM (active)						34.2 µM (active)				inactive	inactive	inactive	inactive	inactive	inactive	inactive	inactive	inactive	
CCOc1cc(Oc2ccc(C(F)(F)F)cc2Cl)ccc1[N+](=O)[O-]			2.89 µM (active)		5.49 µM (active)				6.07 µM (active)		inactive	inactive		inactive	inactive		inactive		inactive	
COc1nc(NC(C)C)nc(NC(C)C)n1						inactive					inactive	inactive	inactive	inactive	inactive	inactive	inactive	inactive	inactive	
CCc1nn(C)c(C(=O)NCc2ccc(C(C)(C)C)cc2)c1Cl	32.1 µM (active)	33.7 µM (active)	32.2 µM (active)	20 µM (active)	15.5 µM (active)		18.7 µM (active)	32.4 µM (active)	29.5 µM (active)	27.7 µM (active)										32.9 µM (active)
CCCN(CCC)c1c([N+](=O)[O-])cc(S(N)(=O)=O)cc1[N+](=O)[O-]	33.5 µM (active) and 34 µM (active)	32 µM (active) and 34.1 µM (active)	33.6 µM (active) and 348 nM (active)	32.7 µM (active) and 35.6 µM (active)	21.1 µM (active) and 21.6 µM (active)	inactive		34.6 µM (active)		34.6 µM (active)	inactive	inactive	inactive	inactive	inactive	inactive	inactive	inactive	inactive	
CCCCC(CC)COC(=O)c1ccccc1C(=O)OCC(CC)CCCC (centres undefined)						inactive	15.1 µM (active)				inactive	inactive	inactive	inactive	inactive	inactive	inactive	inactive		
COc1nc(C)nc(NC(=O)NS(=O)(=O)c2ccccc2Cl)n1							0.148 µM (active)			31.6 µM (active)	inactive	inactive	inactive	inactive	inactive	inactive	inactive	inactive	inactive	
CCCCNC(=O)n1c(NC(=O)OC)nc2ccccc21			11.3 µM (active)			inactive			20 µM (active)		inactive	inactive		inactive	inactive		inactive	inactive	inactive	
C=CCC1=C(C)[C@@H](OC(=O)[C@@H]2[C@@H](C=C(C)C)C2(C)C)CC1=O	32.1 µM (active)	31.6 µM (active)	31 µM (active)	29.6 µM (active)	36.6 µM (active)	inactive		20 µM (active)					inactive	inactive					inactive	
CC1COC(Cn2cncn2)(c2ccc(Oc3ccc(Cl)cc3)cc2Cl)O1 (centres undefined)	30.4 µM (active)	31.1 µM (active)	33.8 µM (active)	30.8 µM (active)	32.1 µM (active)		34.7 µM (active)	33.7 µM (active)	38 µM (active)	26.7 µM (active)										
CN(C)C(=S)SSC(=S)N(C)C	9.76 µM (active)	3.01 µM (active)	5.34 µM (active)	4.12 µM (active)	5.64 µM (active)		6.1 µM (active)	7.21 µM (active)	6.44 µM (active)	6.4 µM (active)										6.42 µM (active)
CC(C)C1(C)N=C(c2nc3ccccc3cc2C(=O)O)NC1=O (centres undefined)						inactive					inactive	inactive	inactive	inactive	inactive	inactive	inactive	inactive	inactive	
COc1nc(C)nc(NC(=O)NS(=O)(=O)c2ccccc2CCC(F)(F)F)n1			0.439 µM (active)								inactive	inactive	inactive	inactive	inactive	inactive	inactive	inactive	inactive	
Cc1ccc(-c2c(Cl)nc(C#N)n2S(=O)(=O)N(C)C)cc1	18.3 µM (active)			4.39 µM (active)				11.3 µM (active)					inactive	inactive	inactive	inactive		inactive	inactive	
CCCCOC(=O)c1ccccc1C(=O)OCCCC				14 µM (active)							inactive	inactive	inactive	inactive	inactive	inactive	inactive	inactive	inactive	
C=CCC1=C(C)C(OC(=O)C2C(C=C(C)C)C2(C)C)CC1=O (centres undefined)	33.9 µM (active) [middle of 4 runs]	38.9 µM (active) [middle of 4 runs]	35.6 µM (active) [middle of 4 runs]	28.7 µM (active) [middle of 4 runs]	30.4 µM (active) and 38.4 µM (active) and 38.8 µM (active)	inactive	35 µM (active) and 31 µM (active) and 29.2 µM (active)	34.7 µM (active) and 25.5 µM (active)	34.3 µM (active) and 38.6 µM (active)	31.1 µM (active) and 32.9 µM (active) and 26.7 µM (active)		inactive	inactive	inactive					inactive	
CNC(=S)S			7.89 µM (active)			inactive	20.7 µM (active)				inactive	inactive	inactive	inactive	inactive		inactive	inactive		
CCOC(=O)CC(SP(=S)(OC)OC)C(=O)OCC (centres undefined)											inactive	inactive	inactive	inactive	inactive	inactive	inactive	inactive	inactive	
Cc1cc(Cl)ccc1OCC(=O)O						inactive					inactive	inactive	inactive	inactive	inactive	inactive	inactive	inactive	inactive	
COC(=O)C(C)Oc1ccc(Oc2ccc(Cl)cc2Cl)cc1 (centres undefined)							25.4 µM (active) and 20 µM (active)		5.15 µM (active)		inactive	inactive	inactive	inactive	inactive	inactive	inactive	inactive	inactive	
CS/C(C)=N/OC(=O)N(C)SN(C)C(=O)O/N=C(\C)SC		11 µM (active)			12 µM (active)		12.4 µM (active)	12.5 µM (active)	17.8 µM (active)	14.5 µM (active)	inactive					inactive	inactive			
O=C(O)c1nc(Cl)ccc1Cl							0.147 µM (active)		0.148 µM (active)		inactive	inactive	inactive	inactive	inactive	inactive	inactive	inactive	inactive	

From PubChem BioAssay (EPA / NIEHS)
